# Bioassay records: PubChem, National Center for Advancing Translational Sciences (NCATS)
# BCR signal inh = blocks chronic active B-cell receptor signaling; ABC-DLBCL IkBa-CBG/CBR reporter, luminescence ratio, 4 h; 340,000 tested, 0.05% active; Potency, µM (top dose mostly 46.1 µM), for the others: at the top dose activity change, negative = inhibition, usual class: inhibitors; active means well fitted inhibition curve with a large enough effect in the signal ratio, with a control signal flat, not every such curve was filed as active; inconclusive means small, poorly fitted or top-dose-only effect, or effect the other way, or a change in a side signal; the % refers to the signal ratio;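 further: potency means the concentration at half of the fitted maximal effect; plate controls were basal doxycycline-induced cells for no effect and cells given 10 µM MG132 for full effect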
#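 Doxycycline induced both beetle luciferases in TMD8 lymphoma cells; IKK-driven degradation limits the IkappaBalpha-fused green signal, while red luminescence normalises for cell number and nonspecific effects. Compounds tested up to 46 uM, 4 hrs.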
# RXFP1 antagonist = blocks the human relaxin receptor RXFP1. Q9HBX9. HEK293-RXFP1, relaxin-stimulated cAMP HTRF, 30 min; stronger effect = lower value. activity change, negative = inhibition, % at 57.5 µM. 350,000 tested, 0.59% active;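 active means activity change of -60% or lower, but not beyond a set lower limit; inconclusive means change between -60% and -40%, or beyond the set limit; inactive means change above -40%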
# Target sequence (Q9HBX9 whole entry, looked up): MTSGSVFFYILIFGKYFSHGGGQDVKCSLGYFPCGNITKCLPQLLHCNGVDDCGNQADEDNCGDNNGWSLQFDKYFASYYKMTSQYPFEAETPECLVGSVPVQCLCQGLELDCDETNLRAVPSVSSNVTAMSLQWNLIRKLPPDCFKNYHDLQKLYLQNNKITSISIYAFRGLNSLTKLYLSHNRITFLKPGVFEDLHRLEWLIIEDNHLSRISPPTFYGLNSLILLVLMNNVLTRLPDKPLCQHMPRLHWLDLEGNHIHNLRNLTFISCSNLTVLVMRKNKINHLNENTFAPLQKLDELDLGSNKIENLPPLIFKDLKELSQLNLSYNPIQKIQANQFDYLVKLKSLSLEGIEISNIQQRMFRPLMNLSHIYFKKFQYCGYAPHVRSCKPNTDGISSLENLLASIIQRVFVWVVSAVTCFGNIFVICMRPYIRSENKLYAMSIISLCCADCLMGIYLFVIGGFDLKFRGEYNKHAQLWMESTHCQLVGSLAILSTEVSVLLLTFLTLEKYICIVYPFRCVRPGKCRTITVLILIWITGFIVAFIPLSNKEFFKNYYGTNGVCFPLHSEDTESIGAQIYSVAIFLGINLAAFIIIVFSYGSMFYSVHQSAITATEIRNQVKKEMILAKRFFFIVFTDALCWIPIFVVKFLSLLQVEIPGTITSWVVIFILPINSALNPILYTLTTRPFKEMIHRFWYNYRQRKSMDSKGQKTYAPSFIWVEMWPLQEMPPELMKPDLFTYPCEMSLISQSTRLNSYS
# RXFP1 ag = activates the human relaxin receptor RXFP1; Potency, µM (top dose mostly 57.5 µM), for inactives: at the highest dose activation, hits mostly activators; 370,000 tested, 0.3% active; Q9HBX9; HEK293T-RXFP1 cAMP TR-FRET, 30 min; response scale: percent of porcine relaxin response, buffer zero; further: potency means the concentration at half of the fitted maximal effect; nearly all actives have a fitted effect of over 60% in size
#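 HEK293T cells stably expressing RXFP1 were pretreated with the PDE4 inhibitor Ro 20174, exposed to compounds for 30 min at 37C, lysed, and cAMP was read by TR-FRET. Data normalized to buffer (basal) and 29 nM porcine relaxin (100%).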
# B2AR arrestin = beta2AR (human) beta-arrestin recruitment activity; beta-arrestin recruitment to beta2AR, cell-based reporter; 330,000 tested, 0.02% active; P07550; Potency, µM (highest dose often 46.1 µM), for inactives: at the top dose activation, most hits filed as activators;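 further: potency means the concentration at half of the fitted maximal effect; 0% = DMSO controls and full agonism = EC100 isoproterenol or metaproterenol; nearly all actives have a fitted effect of over 65% in size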
# * hit, by the source's call; u = inconclusive; x = no result shown; ! = not confirmed by another sample. Compounds with a hit are over-represented: about 0.59% of the library has one in this group of screens. Unless noted, the call rests on the fitted dose curve; in most records, active means well fitted activation curve with a large enough effect; inconclusive means small, poorly fitted or top-dose-only effect; inactive means flat fitted curve, though single readings scatter. Unless noted, on the % scale 0 is the no-effect control and ±100 the full control effect.
SMILES,BCR signal inh,RXFP1 antagonist,RXFP1 ag,B2AR arrestin
O=C1NC(=O)N(c2ccccc2)C(=O)/C1=C/c1ccc(Sc2ccccc2)o1,u,-109*,5%,0%
Cc1oc(-c2ccccc2)nc1CN1C(=O)C(C)N=C(c2ccccc2F)c2cc(Cl)ccc21 (stereo not drawn),3%,x,2%,0%
CCN(CC)C(=O)c1ccc(NC(=O)CCn2nc(-c3ccc(C)cc3)c3ccccc3c2=O)cc1,x,-79*,1%,x
CC(C)(C)NC[C@H](O)c1ccc(O)cc1Cl,x,2,x,x
C=CCN1C(=O)NC(=O)/C(=C\c2ccc(-c3ccccc3[N+](=O)[O-])o2)C1=O,u,-101*,-2%,0%
CCN1/C(=C\C=C\C2=[N+](CC)c3ccccc3C2(C)C)C(C)(C)c2ccccc21,u,-73*,5%,-1%
FC(F)(F)c1ccccc1CNCCc1c[nH]c2ccccc12,2%,-101*,0%,0%
Cc1ccccc1CN1C(=O)C(C)N=C(c2ccccc2)c2ccccc21 (stereo not drawn),11%,-70*,2%,x
CN1C(=O)/C(=C/c2cccn2-c2ccc3ccccc3c2)C(=O)NC1=S,u,-97*,2%,0%
CCCCCc1ccc(C(=O)CCCC)c(=S)[nH]1,u,-64*,2%,0%
CCC(COC(=O)c1cc(OC)c(OC)c(OC)c1)(c1ccccc1)N(C)C (stereo not drawn),u,-62*,2%,1%
CC(Cc1ccccc1)N(C)Cc1ccco1 (stereo not drawn),x,7,x,x
COc1cc(/C=C/[N+](=O)[O-])ccc1O,21µM*,x,-1%,0%
CCN(CC)C(=O)c1ccc(NC(=O)Cn2nc(-c3ccc(C)cc3)c3ccccc3c2=O)cc1,x,-3,20%,x
CCOC(=O)c1c(NC(NC(=O)CF)C(Cl)(Cl)Cl)sc2c1CCCC2 (stereo not drawn),u,-61*,0%,-1%
C=CCN1CC[C@]23CCCC[C@H]2[C@H]1Cc1ccc(O)cc13,x,10,x,x
OC(COCc1ccc(Cl)cc1)CN1CC=C(c2ccccc2)CC1 (stereo not drawn),u,-61*!,1%,-2%
O=[N+]([O-])c1ccc(NCCO)c2ncccc12,-7%,-12,-1%,0%
CC(C(O)c1ccccc1)N(C)C/C=C/c1ccccc1 (stereo not drawn),x,-9,x,x
S=C1CN=C(c2ccccc2)c2cc(Cl)ccc2N1,-17%,-111*,0%,-1%
C=CCC1=C(C)C(OC(=O)C2C(C=C(C)C)C2(C)C)CC1=O (stereo not drawn),x,-70*,x,x
CCOC(=O)c1c(NC(=O)c2c(N)n(CCCOC)c3nc4ccccc4nc23)sc2c1CCCC2,-5%,-11,2%,-2%
Fc1cc(Br)ccc1CBr,x,12,x,x
CCOc1ccc(-c2cc(C)[n+](CCc3ccc(OC)c(OC)c3)c(-c3ccc(OCC)cc3)c2)cc1,u,-84*,2%,2%
O=c1[nH]c(O)c(N=Nc2ccc([N+](=O)[O-])cc2)c(=O)[nH]1,u,7,14µM*,0%
CCN(CC)C(=O)[C@@H]1C=C2c3cccc4[nH]cc(c34)C[C@H]2N(C)C1,x,8,x,x
CO/C=C(/C(=O)OC)c1ccccc1Oc1cc(Oc2ccccc2C#N)ncn1,x,-28,x,x
O=c1nc(/C=C/c2ccc(Cl)cc2Cl)cc(C(F)(F)F)[nH]1,u,-75*,0%,0%
COc1cccc2c1C(=O)c1c(O)c3c(c(O)c1C2=O)C[C@@](O)(C(=O)CO)CC3OC1CC(N2CCOC(OC)C2)C(O)C(C)O1 (stereo partly drawn),x,-19,x,x
